Source: PubChem
Beta cell apopt – beta cell apoptosis inhibition | INS-1E cytokine-induced death, ATP luminescence, 48 h; percent of positive-control rescue, neutral wells zero | protection from apoptosis, % (test concentration not listed) | hit rate 0.8% among 300,000 | AID 435005;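 active means Every replicate reaches about 75%, or at least half do and their mean reaches it too, limit read from the data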;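 further: higher means more ATP so stronger rescue from cytokine killing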
CSC inhib – cancer stem cell inhibition | cancer stem cell-like cells viability, luminescence | inhibition, % at 7.5 µM | hit rate 1.1% among 300,000 | AID 2717; in the data active means inhibition above about 75%; tested in HMLE shEcad cells
Mdm2 MdmX PPI – human Mdm2/MdmX binding inhibition | hit rate 3% among 330,000 | inhibition, % at 8 µM | SaOS-2 split-luciferase Mdm2/MdmX complementation, luminescence | O15151+Q00987;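 active means inhibition of at least 50% at 8 µM in the primary screen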
Target sequence (O15151 whole entry, looked up): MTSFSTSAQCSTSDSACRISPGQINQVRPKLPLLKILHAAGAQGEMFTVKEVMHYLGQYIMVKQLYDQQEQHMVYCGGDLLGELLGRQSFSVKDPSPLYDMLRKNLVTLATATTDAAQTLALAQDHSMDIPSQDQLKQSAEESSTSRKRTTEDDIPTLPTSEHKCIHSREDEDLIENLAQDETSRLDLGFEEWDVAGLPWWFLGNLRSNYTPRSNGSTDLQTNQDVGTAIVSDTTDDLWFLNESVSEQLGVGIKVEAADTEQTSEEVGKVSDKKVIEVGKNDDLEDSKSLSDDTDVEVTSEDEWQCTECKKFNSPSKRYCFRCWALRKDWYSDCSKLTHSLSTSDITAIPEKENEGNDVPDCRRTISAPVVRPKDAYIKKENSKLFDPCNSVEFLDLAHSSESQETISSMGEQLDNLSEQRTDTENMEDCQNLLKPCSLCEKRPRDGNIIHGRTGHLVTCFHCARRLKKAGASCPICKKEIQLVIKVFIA
Target sequence (Q00987 whole entry, looked up): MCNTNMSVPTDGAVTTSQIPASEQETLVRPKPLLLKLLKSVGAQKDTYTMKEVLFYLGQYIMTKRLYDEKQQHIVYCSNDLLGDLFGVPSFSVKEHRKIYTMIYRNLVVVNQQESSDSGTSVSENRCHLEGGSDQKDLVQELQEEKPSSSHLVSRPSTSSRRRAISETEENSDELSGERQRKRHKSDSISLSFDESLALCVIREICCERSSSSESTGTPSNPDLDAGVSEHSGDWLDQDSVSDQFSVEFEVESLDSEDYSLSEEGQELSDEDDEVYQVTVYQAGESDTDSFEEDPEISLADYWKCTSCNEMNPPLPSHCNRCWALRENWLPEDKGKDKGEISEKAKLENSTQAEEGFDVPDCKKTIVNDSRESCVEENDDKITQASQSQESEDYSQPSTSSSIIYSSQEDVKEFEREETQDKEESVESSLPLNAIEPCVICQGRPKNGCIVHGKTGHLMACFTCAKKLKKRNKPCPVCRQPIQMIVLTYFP
MPTP inh – blocks calcium-induced mitochondrial swelling; inhibition, % at 10 µM; hit rate 1.4% among 360,000; isolated mouse mitochondria, Ca2+ swelling absorbance, 30 min; AID 602449;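 active means inhibition of 50% or more, scaled per plate between neutral and stimulator controls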
SKKanGAS inh – inhibitors of SKKanGAS S. pyogenes growth in kanamycin (SK-promoter or general growth effect) | AID 1662 | hit rate 1.3% among 300,000 | inhibition, % at 7.5 µM | BacTiter-Glo, 6 h;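 active means mean replicate score, as percent of positive control median, at least 50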;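 further: strain carries kanamycin resistance gene driven by streptokinase promoter and grows in 40 µg/ml kanamycin; loss of luminescence reflects streptokinase promoter inhibition or plain growth inhibition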
GRIN3A LBD mod – NR3A (human) ligand-binding domain modulation. NR3A LBD differential scanning fluorimetry, Tm shift; 0% = protein alone, 100% = glycine-bound protein. Tm shift relative to glycine control, % at 25 µM. hit rate 2.5% among 340,000;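 active means melting temperature shift of at least 10% of the positive control shift, at one fixed dose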
Large screens that a line does not name were inactive; ! = not active in a repeat. Compounds with a hit are over-represented: about 6.9% of the library has one in this group of screens.

CC(C)C(NS(=O)(=O)c1c(Cl)cccc1Cl)C(=O)OCC(=O)c1c[nH]c2ccccc12 (configuration not stated)	GRIN3A LBD mod 23 (no result: Beta cell apopt)
CCN(CC)C(=O)Oc1cc(=O)n2c3c(cccc13)CCC2	GRIN3A LBD mod 20
C=C(C)[C@@H]1CCC2(C(=O)O)CC[C@]3(C)[C@H](CC[C@@H]4[C@@]5(C)CCC(=O)C(C)(C)[C@@H]5CC[C@]43C)[C@@H]12 (some centres not stated)	SKKanGAS inh 104
Cc1ccccc1OCC(=O)OCC(=O)c1ccc(OCc2ccccc2)cc1	GRIN3A LBD mod 25
Oc1ccc(/C=N/Nc2ccc(C(F)(F)F)cn2)cc1	GRIN3A LBD mod 26
O=[N+]([O-])c1ccc(SCCc2ccncc2)cc1	GRIN3A LBD mod 11!
O=C(COc1ccccc1)Nc1nnc(-c2ccccc2Cl)o1	SKKanGAS inh 53
COc1ccc(CNC(=O)CN2c3ccccc3S(=O)(=O)c3ccccc32)cc1	none
CCOc1nc(-c2ccccc2)ncc1Oc1ccccc1	none
Oc1ccccc1/C=N/n1c2ccccc2c2ccccc21	GRIN3A LBD mod 19
Cc1ccccc1N(C(=O)CNC(=O)c1ccco1)C(C(=O)NC1CCCCC1)c1cccnc1 (configuration not stated)	none
CCN(CC)S(=O)(=O)c1cc(NC(=O)C2CC(=O)N(Cc3ccccc3)C2)ccc1Cl (configuration not stated)	none (no result: CSC inhib, SKKanGAS inh)
Cc1cc(NC(=O)C2CCN(C(=O)c3ccco3)CC2)ccc1Br	none (no result: Beta cell apopt)
COc1ccc(-n2nnc3c(SC(C(C)=O)C(=O)N(C)C)ncnc32)cc1 (configuration not stated)	none (no result: Beta cell apopt)
CN(C)Cc1c(C(=O)N/N=C/C2CC=CCC2)nnn1-c1nonc1N (configuration not stated)	none
O=C(O)COc1ccccc1/C=N/Nc1ccc(S(=O)(=O)Nc2ccc(Cl)cc2)cc1[N+](=O)[O-]	GRIN3A LBD mod 10
Cc1ccc(-c2nc3ncccc3o2)cc1NC(=O)CC(C)C	none
Oc1ccc(/C=N/N=C(c2ccccc2)c2ccccc2)c(O)c1O	none (no result: Mdm2 MdmX PPI, SKKanGAS inh)
N#CCC(=O)Nc1ccc(C(=O)OCC(=O)Nc2ccc3ccccc3c2)cc1	GRIN3A LBD mod 30 (no result: CSC inhib, SKKanGAS inh)
COc1ccc2nc(Nc3nc(CSc4nc5ccccc5s4)cc(=O)[nH]3)nc(C)c2c1	none (no result: Beta cell apopt, MPTP inh, GRIN3A LBD mod)
CCC(NC(=S)NC1CCCCC1)c1ccc(C(C)C)cc1 (configuration not stated)	SKKanGAS inh 65 (no result: GRIN3A LBD mod)
Cc1c(NC(=O)COC(=O)CCC(=O)c2ccc(Cl)cc2)c(=O)n(-c2ccccc2)n1C	none (no result: CSC inhib)
c1cncc(CNc2ncnc3ccc(-c4ccc5c(c4)OCO5)cc23)c1	none (no result: CSC inhib, SKKanGAS inh)
CCOc1ccc(NC(=O)Cn2nnc(-c3ccccc3NC(=O)c3cccs3)n2)cc1	GRIN3A LBD mod 15
COC(=O)C1(C(C[N+](=O)[O-])c2ccc(C)cc2)C(=O)NCC1c1ccco1 (configuration not stated)	SKKanGAS inh 64
COc1ccc(-c2c(C)nn(-c3ccccc3)c2N)cc1	none
Cc1occc1C(=O)N1CCN(c2ccccc2)CC1	GRIN3A LBD mod 12
CCOc1ccc(CCNC(=O)c2nnn(CC(=O)Nc3ccccc3C)c2N)cc1OCC	GRIN3A LBD mod 12
Cc1cc(C(=O)NCc2cc(F)cc3c2OCOC3)nn1C	none (no result: Beta cell apopt)
COc1cc(NC(=O)c2ccc3snnc3c2)cc(OC)c1	GRIN3A LBD mod 19
COc1ccccc1/C=C/C(=O)OCC(=O)NC1CCS(=O)(=O)C1 (configuration not stated)	none (no result: SKKanGAS inh)
CC(Nc1nc(-c2ccc(F)cc2)cs1)c1nc2cc(Cl)c(N3CCCCC3)cc2n1CCOCCO (configuration not stated)	none
C#CCOCCOCCOCCNc1nc(N2CCN(C(=O)C([C@@H](C)O)n3cc([C@@H](N)CCCCN)nn3)CC2)nc(N2CCN(C(=O)[C@H](CCCCN)n3cc([C@@H](N)CC(N)=O)nn3)CC2)n1 (some centres not stated)	none (no result: SKKanGAS inh)
O=C(NNC(=O)c1cc(-c2cccc(Br)c2)nc2ccccc12)c1csc(N2CCOCC2)n1	SKKanGAS inh 56 (no result: CSC inhib)
CC1CCCCC1NC(=O)/C(C#N)=C/c1ccccc1F (configuration not stated)	CSC inhib 81
Cc1[nH]c2ccccc2c1C(=O)CSC(=S)N(C)C	GRIN3A LBD mod 16
C#CCN1C(=O)S/C(=C\c2ccc(-c3ccc(Cl)c(C(=O)O)c3)o2)C1=O	SKKanGAS inh 68 (no result: Beta cell apopt, CSC inhib)
Cc1noc(C)c1S(=O)(=O)Nc1ccc2c(c1)C(=O)N([C@H](C)CO)C[C@H](C)[C@@H](CN(C)S(=O)(=O)c1ccccc1)O2	none (no result: SKKanGAS inh)
COc1ccc(-c2csc3ncnc(N4CCN(Cc5ccccc5)CC4)c23)cc1	GRIN3A LBD mod 14
Cc1ccc2[nH]c(=O)c(CN(Cc3cccs3)C(=S)NCc3ccco3)cc2c1	GRIN3A LBD mod 13
